Screens (PubChem BioAssay)
NPC1 promoter act – NPC1 promoter activation. Huh7 NPC1 promoter luciferase reporter, 24 h. Potency, µM (top dose mostly 9.22 µM), for inactives: top-dose activation, usual class: activators. 320,000 tested, 2.4% active; note: % of control where 0% means no effect; nearly all actives have a fitted effect of over 60% in size
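In 1536-well qHTS, Huh7 cells harboring an NPC1 promoter–luciferase construct received compound for 24 h; activation was quantified by luminescence following luciferase reagent addition.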
SMN2 splice up – increases expression of the SMN2 splice variant; HEK293 SMN2-luciferase splicing reporter, luminescence, 30-36 h; Potency, µM (doses to about 46.1 µM), for inactives: top-dose activity change, positive = activation, hits mostly activators; 210,000 tested, 2.8% active; note: % of control where 0% means no effect; nearly all actives have a fitted effect of over 55% in size
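HEK293 cells carry an SMN2 […]–luciferase reporter in which exon 7 inclusion puts luciferase in frame. Cells were plated 10-12 h before compound addition, then incubated 30-36 h at 37C. ONE-Glo luminescence was read; sodium butyrate at 4.5 mM final served as control.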
Rab9 prom act – activators of Rab9 promoter | Huh7 Rab9 promoter-luciferase reporter, luminescence, 24 h | Potency, µM (series often up to 9.22 µM), inactives show at the top dose activation, negative = inhibition, actives largely listed as activators | 320,000 tested, 2.8% active | AID 485297; note: % of control where 0% means no effect; nearly all actives have a fitted effect of over 60% in size
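Huh7 cells stably carrying a Rab9 promoter-luciferase reporter, 1500 cells per well in OP-MEM I with 10% FBS, treated with compound 24 hours at 37C. Luciferase activity read by luminescence after 10 minutes with Amplite reagent.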
ELG1 genotoxic – induces genotoxicity in HEK293T cells with luciferase-tagged ELG1 | HEK293T ELG1-luciferase reporter, luminescence, 16 h | Potency, µM (top dose mostly 46 µM), inactives show top-dose activity change, positive = activation, hits mostly activators | 330,000 tested, 1.3% active | AID 504466; note: % of control where 0% means no effect; nearly all actives have a fitted effect of over 60% in size
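Cells (2,000/well) expressing the ELG1-luciferase fusion are dosed by pin tool and kept 16 hr at 37 °C, 5% CO2. Signal comes from ONE-Glo luciferase reagent after 30 min at room temperature.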
FLuc counter – inhibits or activates purified firefly luciferase, miR-21 counter-screen; P08659; 360,000 tested, 6.9% active; purified FLuc, Km substrates, luminescence inhibition; Potency, µM (series often up to 57.5 µM), for the others: at the highest dose activity change, negative = inhibition, usual class: inhibitors; AID 588342;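 note: plate controls were vehicle for no effect and reference inhibitor for full effect; nearly all actives have a fitted effect of over 55% in size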
Target sequence (P08659 whole entry, looked up): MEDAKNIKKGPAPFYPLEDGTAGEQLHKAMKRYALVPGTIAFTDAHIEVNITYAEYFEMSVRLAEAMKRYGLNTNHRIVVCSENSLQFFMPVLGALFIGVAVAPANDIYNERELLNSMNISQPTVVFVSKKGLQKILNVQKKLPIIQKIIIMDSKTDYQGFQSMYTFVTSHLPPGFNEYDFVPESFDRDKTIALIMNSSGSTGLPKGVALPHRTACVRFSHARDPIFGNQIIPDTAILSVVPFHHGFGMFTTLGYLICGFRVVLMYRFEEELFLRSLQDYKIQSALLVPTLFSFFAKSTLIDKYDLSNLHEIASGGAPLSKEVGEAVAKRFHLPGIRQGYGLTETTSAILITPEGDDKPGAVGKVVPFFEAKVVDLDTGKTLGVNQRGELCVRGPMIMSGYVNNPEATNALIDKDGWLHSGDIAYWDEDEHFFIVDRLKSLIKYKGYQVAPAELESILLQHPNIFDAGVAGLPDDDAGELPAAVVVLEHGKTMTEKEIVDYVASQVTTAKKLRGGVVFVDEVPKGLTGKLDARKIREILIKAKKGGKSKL
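Purified P. pyralis luciferase, 10 nM final, with Km-level 10 uM D-luciferin and 10 uM ATP in 50 mM Tris acetate pH 7.5, 10 mM Mg acetate, 0.01% Tween-20, 0.05% BSA; 6-point qHTS titration about 60 µM downward; luminescence read.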
ELG1 DNA repair – inhibitors of ELG1-dependent DNA repair in HEK293T cells | Potency, µM (series often up to 46.1 µM), for the others: at the top dose activity change, negative = inhibition, usual class: inhibitors | HEK293T ELG1-luciferase reporter, luminescence, 16 h; DNA damage induced by 5-fluorouridine | 330,000 tested, 2.3% active; note: % is set by controls: 0 for no effect and ±100 for the full control effect; nearly all actives have a fitted effect of over 55% in size
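Reporter activity after DNA damage by 5-fluorouridine is monitored. Compound-treated cells incubate 16 hr at 37 °C, then ONE-Glo is added for 30 min before luminescence reading.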
Starred values were filed as active, the others as inactive; [ ] = remark or other dose. A selection: hits, their analogues and other compounds. The true share with any hit is near 9.2%. Calls come from the whole dose curve; as a rule, active = well fitted curve in the direction sought with a large enough effect; inconclusive = small, poorly fitted or top-dose-only effect, or another doubt; inactive = no such curve, though single readings can be large; an effect the other way counts as inactive or inconclusive. Potency is the fitted concentration of half-maximal effect.

What do the screens show for `COc1ccc(-c2cn(CCC(=O)O)c(-c3ccncc3)n2)cc1`?
NPC1 promoter act: -0.9%; Rab9 prom act: -1.1%; ELG1 genotoxic: -0.3%; FLuc counter: inconclusive; ELG1 DNA repair: 0.7%

Results for CC(C)c1ccccc1-n1c(SCC(=O)c2ccc3c(c2)NC(=O)CO3)nc2ccccc2c1=O ?
NPC1 promoter act: -11.6%; SMN2 splice up: -13.2%; Rab9 prom act: -6.2%; ELG1 genotoxic: -8.9%; FLuc counter: 2.7%; ELG1 DNA repair: 5.17µM*

What do the screens show for `Cc1ccc(C(C)C)c(OCC(=O)Nc2cccc(S(=O)(=O)NC3=NCCCCC3)c2)c1`?
NPC1 promoter act: 0.3%; Rab9 prom act: -1.3%; ELG1 genotoxic: -19.3%; FLuc counter: 0.2%; ELG1 DNA repair: 23.1µM*

Results for O=C(O)CCCC(=O)Nc1ccc2c(c1)oc1ccccc12 ?
NPC1 promoter act: 0.8%; Rab9 prom act: 2.3%; ELG1 genotoxic: -2.2%; FLuc counter: 15.1µM*; ELG1 DNA repair: 2.4%

Results for c1ccc(CCNc2nc(-c3ccncc3)nc3ccccc23)cc1 ?
NPC1 promoter act: -23.3%; Rab9 prom act: -18.8%; ELG1 genotoxic: -16.4%; FLuc counter: -0.9%; ELG1 DNA repair: 14.6µM*

What do the screens show for `Cc1ccc2c(c1)COc1c3ccc(C(=O)N4CCOCC4)cc3nn1-2`?
NPC1 promoter act: 2.51µM*; Rab9 prom act: 1.58µM*; ELG1 genotoxic: 16.4µM*; FLuc counter: 9.53µM*; ELG1 DNA repair: inconclusive

Results for Cc1ccc2nc(-c3ccccc3)cn2c1 ?
NPC1 promoter act: 0.112µM*; SMN2 splice up: 0.501µM*; Rab9 prom act: inconclusive; ELG1 genotoxic: inconclusive; FLuc counter: 0.12µM*; ELG1 DNA repair: inconclusive

How did CC(C)c1ccc(NC(=O)Cn2nnc(C(=O)NCc3ccc(Cl)cc3)c2N)cc1 do in these assays?
FLuc counter: 3.0%

What do the screens show for `COc1ccc(N2CCN(C(=O)CCS(=O)(=O)c3ccc(C)cc3)CC2)cc1`?
NPC1 promoter act: 2.5%; Rab9 prom act: -1.2%; ELG1 genotoxic: -7.9%; FLuc counter: 4.6%; ELG1 DNA repair: -13.7%

Results for Cc1cc(N/N=C/c2cccc(Br)c2)nc2ccccc12 ?
NPC1 promoter act: 3.16µM*; SMN2 splice up: 12.6µM*; Rab9 prom act: inconclusive; ELG1 genotoxic: inconclusive; FLuc counter: 4.78µM*; ELG1 DNA repair: inconclusive

How did CS(=O)(=O)N1CCN(c2ccc(NC(=S)NC(=O)c3cccs3)cc2)CC1 do in these assays?
NPC1 promoter act: 3.1%; Rab9 prom act: -7.9%; ELG1 genotoxic: 3.3%; FLuc counter: -1.6%; ELG1 DNA repair: 15.7%

How did O=c1c2cc3c(cc2nc2sc(Nc4ccccc4)nn12)OCO3 do in these assays?
SMN2 splice up: 16.2%; FLuc counter: 3.01µM*

How did O=C(O)c1ccc(N2C(=O)CC(N3C(=O)/C(=C/c4ccc(Cl)cc4)SC3=S)C2=O)cc1 (stereo not given) do in these assays?
NPC1 promoter act: -0.7%; Rab9 prom act: 1.0%; ELG1 genotoxic: -2.2%; FLuc counter: 16.9µM*; ELG1 DNA repair: 0.9%

What do the screens show for `COc1cccc(C(=O)N2CCCC(Nc3ccc(C)c(C)c3)C2)c1` (stereo not given)?
NPC1 promoter act: 0.5%; Rab9 prom act: 3.5%; ELG1 genotoxic: -3.2%; FLuc counter: -2.8%; ELG1 DNA repair: 5.4%

Results for Cc1ccc2cc(C#N)c(SCc3nnc(-c4ccccc4[N+](=O)[O-])o3)nc2c1 ?
NPC1 promoter act: 0.9%; SMN2 splice up: -27.4%; Rab9 prom act: 1.7%; ELG1 genotoxic: inconclusive; FLuc counter: -0.2%; ELG1 DNA repair: -14.7%

What do the screens show for `CC(=O)Nc1ccc(NS(=O)(=O)c2ccccc2)c2ccccc12`?
NPC1 promoter act: -5.7%; Rab9 prom act: -2.2%; ELG1 genotoxic: -8.8%; FLuc counter: -1.0%; ELG1 DNA repair: 7.8%
